# Source: PubChem (several laboratories)
# Sampled rows, rich in hits. Any-hit rate of the full collection: about 2.3%.
# Bcl-xL primary: Bcl-xL (human) inhibition; Q07817; GST-Bcl-xL / FITC-Bim BH3 peptide fluorescence polarization; inhibition, % at 10.9 µM; hit rate 0.7% among 320,000; AID 2129;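 active means inhibition above the mean of all tested compounds plus 3 SD, cutoff set per campaign, cut at about 30% in these data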;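 further: 0% = DMSO wells and 100% = unlabeled Bim-BH3 peptide competitor; inhibitors lower millipolarization by displacing the labeled peptide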
# Target sequence (Q07817 whole entry, looked up): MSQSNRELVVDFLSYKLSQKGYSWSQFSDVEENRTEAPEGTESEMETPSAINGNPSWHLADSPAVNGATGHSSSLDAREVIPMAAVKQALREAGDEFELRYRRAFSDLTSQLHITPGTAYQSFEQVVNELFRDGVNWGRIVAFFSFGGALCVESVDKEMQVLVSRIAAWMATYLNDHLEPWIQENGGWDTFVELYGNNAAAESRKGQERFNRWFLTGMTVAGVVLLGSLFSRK
# Mcl1-Noxa inh: disrupts binding of human Mcl-1 to Noxa peptide. TR-FRET Mcl-1/Noxa peptide binding, 2 h. Q07820. AID 1022. hit rate 1.5% among 220,000. inhibition, % at 21.7 µM;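 active means compounds that cut the protein-peptide binding signal by more than 50% relative to plate controls in a single-dose test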;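 further: His-tagged Mcl-1 with rhodamine Noxa BH3 peptide and terbium anti-His antibody; 0% = Mcl-1 plus Noxa peptide wells and 100% = peptide-only wells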
# Target sequence (Q07820 whole entry, looked up): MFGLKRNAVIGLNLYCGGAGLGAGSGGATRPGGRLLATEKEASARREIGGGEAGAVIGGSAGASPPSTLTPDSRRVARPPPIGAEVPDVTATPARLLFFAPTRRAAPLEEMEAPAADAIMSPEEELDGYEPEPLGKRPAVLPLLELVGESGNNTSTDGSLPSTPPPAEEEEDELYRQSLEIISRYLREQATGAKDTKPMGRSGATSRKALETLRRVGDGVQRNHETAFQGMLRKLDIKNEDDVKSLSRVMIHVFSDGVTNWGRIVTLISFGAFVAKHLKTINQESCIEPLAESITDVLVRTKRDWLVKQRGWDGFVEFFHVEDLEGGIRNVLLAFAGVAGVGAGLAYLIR
# Bim-Mcl-1: inhibitors of Bim-Mcl-1 interaction, human | Q07820 | Bead-based flow cytometry, Bim peptide-Mcl-1 binding | inhibition, % at 10 µM | hit rate 0.1% among 190,000 | AID 1009; in the data active means inhibition above about 40%;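 further: 0% = no compound tracer wells and 100% = peptide blocker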
# GLD-1 TGE inh: GLD-1-TGE RNA interaction inhibition (C. elegans); hit rate 0.44% among 320,000; inhibition, % at 5.96 µM; Q17339; purified GLD-1 + fluorescein TGE RNA, fluorescence polarization;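 active means percent inhibition above a per-plate cutoff, the plate mean of test compounds plus 3 SD, cut at about 30% in these data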;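 further: 0% = DMSO wells with GLD-1 and probe and 100% = wells lacking GLD-1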
# Mcl1 Bid PPI: Mcl-1/Bid interaction inhibition. TR-FRET Mcl-1/Bid-Dy647 peptide binding, 1536-well. inhibition, % at 21.7 µM. hit rate 0.97% among 220,000. Q07820;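 active means compounds that cut the binding signal by more than half at the single screening dose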;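 further: His-tagged Mcl-1 with europium anti-His antibody binding Bid BH3 peptide; 0% = Mcl-1 plus peptide wells and 100% = peptide-only wells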
# MCL1-BIM inh: disrupts human MCL1 binding to BIM-BH3 peptide; GST-MCL1 / FITC-Bim-BH3 fluorescence polarization; Q07820; hit rate 0.68% among 320,000; inhibition, % at 10.9 µM;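 active means inhibition above the mean inhibition of all tested compounds plus 3 SD, set per campaign, cut at about 40% in these data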;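 further: 0% = DMSO wells and 100% = unlabeled Bim-BH3 peptide control; higher means more loss of mP so more displacement of Bim peptide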
# * hit, by the source's call; . = no result given.
SMILES,Bcl-xL primary,Mcl1-Noxa inh,Bim-Mcl-1,GLD-1 TGE inh,Mcl1 Bid PPI,MCL1-BIM inh
O=C(N/N=C/c1ccc(-c2ccccc2[N+](=O)[O-])o1)c1cncc(Br)c1,23,21,30,7,-17,19
CCN(CC)CCCNC(=S)N(Cc1cccs1)Cc1cc2cc3c(cc2[nH]c1=O)OCCO3,3,59*,39,-2,-30,5
COc1nc(C)nc(NC(=O)NS(=O)(=O)c2ccc(C)cc2)n1,5,65*,-5,6,-12,-4
Nc1ccc(N2CCN(C(=O)c3cccs3)CC2)cc1,11,61*,15,4,-91,15
O=C(OCc1ccc([N+](=O)[O-])cc1)c1cc(=O)c2ccccc2o1,1,.,.,-5,.,0
Cc1ccc(/C=N/Nc2cccc3cccnc23)c(O)c1,8,19,-6,5,-37,8
Cc1cccn2c(=O)c3cc(C(=O)NCc4ccco4)c(=N)n(C4CCCCC4)c3nc12,20,.,.,11,.,16
CCNc1ccc(Br)cc(C(=O)/C=C/c2ccccc2Cl)c1=O,-15,.,.,-7,.,-14
O=C(N/N=C/c1ccncc1)c1cccs1,1,.,.,-3,.,7
COc1cc(-c2ccc(Nc3ccccc3C(=O)O)c(OC)c2)ccc1Nc1ccccc1C(=O)O,.,105*,.,.,98*,.
CCOC(=O)CNC(=O)CSc1nc(Cc2ccccc2)nc2ccccc12,4,.,.,7,.,5
Cn1c(-[n+]2c(-c3ccccc3)cc(-c3ccccc3)cc2-c2ccccc2)nc2cc([N+](=O)[O-])ccc21,-8,64*,-2,-2,-22,-21
CCOc1ccc(C2C(C(=O)/C=C/c3ccco3)=C(O)C(=O)N2CCN2CCOCC2)cc1OC (stereo not drawn),34*,11,2,12,-30,23
CC1=C(SCCC#N)S/C(=C2\SC(C)=C(SCCC#N)S2)S1,13,74*,-7,4,96*,16
CC(C)(CNc1ccc([N+](=O)[O-])cc1Cl)N1CCOCC1,8,.,.,-3,.,5
COc1cc(/C=C2\SC(=S)N(C(C(=O)O)c3ccccc3)C2=O)ccc1O (stereo not drawn),-2,32,.,-51,6,0
N#C/C(=C/c1ccc(F)cc1)c1nnc(NC(=O)c2ccccc2)s1,6,68*,.,6,3,5
CC(=O)Nc1ccc(C(=O)CN2C(=O)CSC2=O)cc1,6,.,.,4,.,-2
O=C(NNC(=O)C12CC3CC(CC(C3)C1)C2)c1ccccc1[N+](=O)[O-],5,.,.,-3,.,8
CC1(C)Cc2ccccc2C(NNC(=O)c2cccnc2)=N1,5,17,0,0,-3,7
COc1ccc(-c2nn(-c3ccccc3)cc2/C=C(\CC(=O)O)c2nc3ccccc3s2)cc1OC,3,12,0,-7,-26,0
Cc1c2cnn(CC(=O)Nc3c(F)c(F)cc(F)c3F)c(=O)c2c(C)n1Cc1ccc(F)cc1,6,62*,-2,-2,-16,7
CN(CC(=O)Nc1cccc(C#N)c1)Cc1ccc(Cl)cc1,-2,5,0,3,86*,-3
CC(C)C(=O)c1cn(CC(=O)NCC2CCCO2)c2ccccc12 (stereo not drawn),6,-8,0,5,11,2
Cc1cc(Cl)c(C)c(S(=O)(=O)N2CCN(CC(=O)N3CCOCC3)CC2)c1Cl,-2,.,.,1,.,1
SMILES,Bcl-xL primary,Mcl1-Noxa inh,Bim-Mcl-1,GLD-1 TGE inh,Mcl1 Bid PPI,MCL1-BIM inh
Cc1ccc2nc(NC(=O)c3ccccn3)sc2c1,2,-16,-2,-8,-84,10
O=C(/C=C/Nc1cccc(F)c1)c1ccco1,-1,-3,-2,2,87*,2
CCCCn1c(N)c(N(CCOC)C(=O)C2CCN(S(=O)(=O)c3ccc(Cl)cc3)CC2)c(=O)[nH]c1=O,-5,.,.,2,.,-11
COc1ccc(C)cc1N(CC(=O)N/N=C/c1ccccc1C(=O)O)S(=O)(=O)c1ccccc1,-6,11,0,3,37,2
CC(=O)c1ccc(NC(=O)CSc2ccsc2[N+](=O)[O-])cc1,.,87*,-2,.,-35,.
Nc1nnc(SCC(=O)N2CCN(c3cccc(Cl)c3)CC2)n1-c1ccccc1,5,1,-3,-5,-19,2
CC1CN(C(=O)CCC(=O)NCc2ccccc2)c2ccccc2O1 (stereo not drawn),2,.,.,4,.,6
O=C(NC1CCCCC1)c1sc(=S)n2c1[nH]c(=O)c1ccccc12,14,76*,-1,10,30,18
O=C(CNC(=O)C1COc2ccccc2O1)Nc1ccc(F)c(F)c1 (stereo not drawn),.,.,.,3,.,.
CCC(=O)NC1=C(Cl)C(=O)C(NC(=O)CC)=C(Cl)C1=O,.,92*,.,.,-184,.
COc1cccc2sc3ccc(NCCC4CCCN4C)cc3c(=O)c12 (stereo not drawn),33*,.,.,36*,.,30
CCN(CC)CC(C)OC(=O)c1cc(OC)c(OC)c(OC)c1 (stereo not drawn),4,4,-1,6,51*,0
O=c1c2ccccc2sc2ccc(NCCCN3CCOCC3)cc12,15,.,.,36*,.,19
FC(F)(F)c1ccccc1CN1CCC(Cc2ccccc2)CC1,1,.,.,8,.,15
Cc1cc2nc(-c3ccc(SCC(=O)Nc4nccs4)nc3)[nH]c2cc1C,.,73*,-6,.,25,.
CN1/C(=C\C=N\NC(=O)c2cccnc2)C(C)(C)c2ccccc21,6,1,0,7,-26,8
COc1ccc(/C=C2\SC(=S)N(CCC(=O)Nc3ccc(O)cc3)C2=O)cc1,-1,.,.,6,.,7
CC(C)c1ccc(NS(=O)(=O)c2ccc3[nH]cc(C(=O)N4CCC(C(N)=O)CC4)c(=O)c3c2)cc1,4,6,-3,-1,59*,5
O=C(c1cnn2c(C(F)(F)F)cc(-c3cccs3)nc12)N1CCOCC1,-3,10,0,2,69*,0
CC(C)COC(=O)/C(C#N)=C/c1cn(Cc2ccccc2)c2ccccc12,6,-1,40*,0,-17,5
CCOC(=O)c1[nH]cnc1C(=O)Nc1ccncc1,-2,-11,-1,6,83*,1
COc1ccc(/C=[N+](\[O-])C2N(c3ccccc3)C(=S)SC2(C)C)cc1OC (stereo not drawn),2,6,.,-2,-9,-2
CCOC(=O)Cc1csc(NC(=O)c2sc3nc4ccc(CC)cc4cc3c2N)n1,21,89*,5,13,91*,11
O=C(CN(C(=O)CNC(=O)c1ccco1)c1ccc2c(c1)OCCO2)NC1CCCC1,3,9,3,-4,-48,8
CCCC1=C(C(=O)OCC)C(c2sccc2C)n2ncnc2N1 (stereo not drawn),4,5,.,21,1,-2
COc1cc(/C=N/NC(=O)c2ccoc2C)cc(OC)c1O,-2,57*,-4,0,-63,1
